Screening data from PubChem BioAssay.
Methyltransferases = Primary Screen for Target Class Profiling of Small Molecule Inhibitors of Methyltransferases; purified enzyme, MTase-Glo SAH luminescence; active compounds read low; calls only at 40 µM; 3.9% of 25,000 active; AID 1745853, 2022; call rule not given here
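Each enzyme was reacted with SAM and its substrate, with compounds tested once at 40 uM; SAH formed was read by MTase-Glo luminescence.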
Numbers without * were called inactive; i = inactive; + = active, no number; ! = repeats disagree. Many of the other results were omitted from the sample, so hits are more common in it than they were. % is set by controls: 0 for no effect and ±100 for the full control effect.

SMILES	Methyltransferases
CCN1CCC(n2cc(CNc3cc(Cl)c4ncc(C#N)c(Nc5ccc(F)c(Cl)c5)c4c3)nn2)CC1	+
O=C(c1c(F)ccc(NS(=O)(=O)N2CC[C@@H](F)C2)c1F)c1c[nH]c2ncc(-c3cnc(C4CC4)nc3)cc12	i
O=c1[nH]c(=S)[nH]c(-c2ccccc2)c1Cc1c(O)ccc2ccccc12	+
CC(C)(C)c1cc2n(n1)CC(C)(C(=O)NC1CCCCC1)N(Cc1ccc(F)cc1)C2=O (stereo not drawn)	i
COc1ccccc1N1CCN(CCN(C(=O)c2ccc(F)cc2)c2ccccn2)CC1	i
CCOC(=O)c1cc2n(n1)CC(C)(C(=O)NC1CCCCC1)N(c1cccc(SC)c1)C2=O (stereo not drawn)	i
C=CCNC(=O)c1ccc2c(=O)[nH]c3c(C(=O)NC(C)C)sc(=S)n3c2c1	i
CC1=CCC(O)C2(C)CCC3C(C)C(=O)OC3C12 (stereo not drawn)	+
Oc1cc(CNC(=S)/C=C/c2cc(O)c(O)c(Br)c2)cc(O)c1O	+
CC(C)OCCCNC(=O)CCn1ccc2cc(S(=O)(=O)N3CCCCC3)ccc21	i
Cc1ccc(C)c(Cn2nc3n(C(C)C)c(=O)c4ccc(C(=O)NC5CCCCC5)cc4n3c2=O)c1	i
CCOc1cc(CNC(=O)c2cc3n(n2)CC(C)(C(=O)NCc2ccc(F)cc2)N(C)C3=O)ccc1OC (stereo not drawn)	i
CC(=O)N(C)C1(c2ccccc2)CCN(CCC[C@]2(c3ccc(Cl)c(Cl)c3)CCCN(C(=O)c3ccccc3)C2)CC1	+
O=C(c1ccc(Cn2ccn3nc4c(c3c2=O)CCCC4)cc1)N1CCN(c2ccccn2)CC1	i
Cc1ccc(Cn2c(=O)c3ccccc3n3c(SCC(=O)Nc4cccc(C)c4)nnc23)cc1	i
CCOC(=O)c1cc2n(n1)CC(C)(C(=O)NC1CCCCC1)N(c1ccc(OC)cc1OC)C2=O (stereo not drawn)	i
Cc1cnc(CCNC(=O)c2ccc(C#N)cc2)n1C1CC1	i
COc1ccc(OC)c(S(=O)(=O)N2CCc3nc(-c4ccccc4)ncc3C2)c1	i
CC(C)CCn1c(=O)c2ccc(C(=O)NC3CCCC3)cc2n2c(=O)n(Cc3ccc(F)cc3)nc12	i
CC1(C(=O)NC2CCCCC2)Cn2c(cc3sccc32)C(=O)N1Cc1ccc(F)cc1 (stereo not drawn)	i
CN(C)C/C=C/C(=O)Nc1cc2c(Nc3ccc(F)c(Cl)c3)ncnc2cc1OC1CCOC1 (stereo not drawn)	+
C[C@]12C[C@@H](O)[C@@H]3C[C@@]1(O[C@@H]1O[C@H](CO)[C@@H](O)[C@H](O)[C@H]1O)[C@]3(COC(=O)c1ccccc1)C(=O)O2	+
CCn1c(-c2nonc2N)nc2c(C#CC(C)(C)O)ncc(OCC3CCCNC3)c21 (stereo not drawn)	+
C=C(C)C(=O)OC1CC(CO)CCC/C(CO)=C/C2OC(=O)C(=C)C21 (stereo not drawn)	i
CCCn1c(=O)c2ccc(C(=O)NC(C)C)cc2n2c(SCC(=O)Nc3ccc(C)cc3C)nnc12	i
SMILES	Methyltransferases
Cc1ccccc1CN1CC(=O)N(Cc2cccc(F)c2)c2ccccc2S1(=O)=O	i
C=C(C(=O)O)C1CC(OC(=O)CC(C)CC)C2(C)CCCC(=C)C2C1 (stereo not drawn)	i
c1ccc2c(CCNc3ccc(Nc4ccncc4)cc3)c[nH]c2c1	+
Cc1ccc(Cn2c(=O)c3ccccc3n3c(CCC(=O)Nc4ccc(C)c(C)c4)nnc23)cc1	i
C=C(CO)C(=O)O[C@H]1C[C@@]23O[C@@H]2CC/C(=C/[C@H]2OC(=O)C(=C)[C@H]12)CO[C@H]3O	i
CCCn1c(=O)c2ccc(Cl)cc2n2c(SCC(=O)NC3CCCCC3)nnc12	i
Clc1ccc(Cn2c(Cc3ccccc3)nc3ccccc32)cc1	+
CCS(=O)(=O)Nc1ccc(C2(C(=O)NCc3cccc(Cl)c3)CCC2)cc1	i
O=C1CN(Cc2cccc(F)c2)S(=O)(=O)c2ccccc2N1Cc1ccc(F)cc1	i
C[S+](=O)([O-])NC1CCN(c2nc3ncccc3o2)C1 (stereo not drawn)	i
O=c1c2ccccc2n2c(=O)n(Cc3ccccc3Cl)nc2n1Cc1ccccc1	i
COc1cc(/C=C(\C#N)C(=O)c2ccc(O)c(O)c2)cc(I)c1O	+
COc1ccccc1CNC(=O)C1(C)Cn2cnc(C(=O)NCc3cccc(F)c3)c2C(=O)N1C1CC1 (stereo not drawn)	i
CCOC(=O)c1cc2n(n1)CC(C)(C(=O)NC1CCCCCC1)N(c1cc(Cl)ccc1C)C2=O (stereo not drawn)	i
N#Cc1cccnc1-c1cccc(C(=O)NCCNC(=O)c2ccccc2)c1	i
Cc1ccc(-c2n[nH]n3c2nc(=O)c2ccc(C(=O)NCCc4ccc(Cl)cc4)cc23)cc1	i
CCCN1C(=O)c2c(NC(C)=O)c3ccccc3n2CC1(C)C(=O)NC1CCCC1 (stereo not drawn)	i
CN(C)S(=O)(=O)c1cccc(-c2nnc(-c3ccccc3Cl)o2)c1	i
COc1ccc(OCC2CN(Cc3cccs3)[S+](=O)([O-])c3cccnc3O2)cc1 (stereo not drawn)	i
COC(=O)C1=CO[C@@H](O[C@@H]2O[C@H](CO)[C@@H](O)[C@H](O)[C@H]2O)[C@@H]2[C@@H](CO)[C@@H](O)C(O)[C@H]12 (stereo partly drawn)	i
COc1ccc(N2CCN(C(=O)c3cccc(Nc4nc5ccccc5n5nnnc45)c3)CC2)cc1	i
COc1ccc(C(=O)Cn2nc3n(C(C)C)c(=O)c4ccc(C(=O)NC5CCCC5)cc4n3c2=O)cc1	i
Cc1ccc(NC(=O)N2CCn3cccc3C2Cc2ccccc2)c(Cl)c1 (stereo not drawn)	i
COCC(=O)NC[C@H]1CCN(Cc2scnc2C)C[C@H]1N(C)C	i
COc1ccc(N2C(=O)c3cc4occc4n3CC2(C)C(=O)NC2CCCCCC2)cc1OC (stereo not drawn)	i
SMILES	Methyltransferases
COC(=O)COc1cc2oc(=O)cc(-c3ccccc3)c2cc1Cl	i
Cc1ccc(CNC(=O)c2cc3n(n2)CC(C)(C(=O)NCc2ccc(F)cc2)N(C)C3=O)cc1 (stereo not drawn)	i
Cc1ccc(CNC(=O)c2ccc3c(=O)[nH]c4c(C(=O)NC(C)C)sc(=S)n4c3c2)cc1	+
CC1CCCCC1NC(=O)C1c2cccn2CC(=O)N1CCc1ccc(Cl)cc1 (stereo not drawn)	i
O=C1OCCC1CCC(=O)N1CCc2c(nc(-c3ccccc3)[nH]c2=O)C1 (stereo not drawn)	i
C=C1C(OC2OC(CO)C(O)C(O)C2O)CC2C(C)(C)C(O)CCC2(C)C1CC/C(C)=C\COC(=O)CC(=O)O (stereo not drawn)	+
CCOCCCN1C(=O)c2cc3sc(CC)cc3n2CC1(C)C(=O)NC1CCCCCC1 (stereo not drawn)	i
Cc1ccc([S+](=O)([O-])NCCNC(=O)c2ccc(-c3cccc(C(F)(F)F)c3)cc2)cc1	i
COC(=O)C1=COC(OC2OC(CO)C(O)C(O)C2O)C2C1C=CC2(O)CO (stereo not drawn)	i
COc1cc(C2Oc3c(O)cc(CCCO)cc3C2CO)ccc1O[C@H]1O[C@H](C)[C@@H](O)[C@H](O)[C@@H]1O (stereo partly drawn)	i
O=C(CCc1nnc2n(Cc3ccccc3Cl)c(=O)c3ccccc3n12)NCCN1CCOCC1	i
CCCSCCCN1C(=O)c2nc3ccccc3n2CC1(C)C(=O)NC1CCC(C)CC1 (stereo not drawn)	i
CCOCCCNC(=O)CCc1nc(C2CCCN2C(=O)c2ccccc2)no1 (stereo not drawn)	i
CCCN1C(=O)c2c(C(=O)NCc3cccc(Br)c3)ncn2CC1(C)C(=O)NC1CCCC1 (stereo not drawn)	i
